Source: PubChem BioAssay (Tox21)
Results filed as inconclusive are left out. The source made the active and inactive calls. Unless noted, the call rests on the fitted dose curve; in most records, active means well fitted curve in the direction sought with a large enough effect in the repeat runs; inconclusive means weak or mixed curves; inactive means no such curve, though single readings can be large; an effect the other way counts as inactive or inconclusive.

Experiments:
[1] = molecular target: Thyrotropin receptor (Homo sapiens) (UniProt P16473); assay: qHTS assay to identify small molecule agonists of the thyroid stimulating hormone receptor (TSHR) signaling pathway (AID 1224843; calls by dose curve; further: nearly all actives have a fitted effect of over 45% in size)
Sequence of Thyrotropin receptor (Homo sapiens) (P16473 whole entry, looked up): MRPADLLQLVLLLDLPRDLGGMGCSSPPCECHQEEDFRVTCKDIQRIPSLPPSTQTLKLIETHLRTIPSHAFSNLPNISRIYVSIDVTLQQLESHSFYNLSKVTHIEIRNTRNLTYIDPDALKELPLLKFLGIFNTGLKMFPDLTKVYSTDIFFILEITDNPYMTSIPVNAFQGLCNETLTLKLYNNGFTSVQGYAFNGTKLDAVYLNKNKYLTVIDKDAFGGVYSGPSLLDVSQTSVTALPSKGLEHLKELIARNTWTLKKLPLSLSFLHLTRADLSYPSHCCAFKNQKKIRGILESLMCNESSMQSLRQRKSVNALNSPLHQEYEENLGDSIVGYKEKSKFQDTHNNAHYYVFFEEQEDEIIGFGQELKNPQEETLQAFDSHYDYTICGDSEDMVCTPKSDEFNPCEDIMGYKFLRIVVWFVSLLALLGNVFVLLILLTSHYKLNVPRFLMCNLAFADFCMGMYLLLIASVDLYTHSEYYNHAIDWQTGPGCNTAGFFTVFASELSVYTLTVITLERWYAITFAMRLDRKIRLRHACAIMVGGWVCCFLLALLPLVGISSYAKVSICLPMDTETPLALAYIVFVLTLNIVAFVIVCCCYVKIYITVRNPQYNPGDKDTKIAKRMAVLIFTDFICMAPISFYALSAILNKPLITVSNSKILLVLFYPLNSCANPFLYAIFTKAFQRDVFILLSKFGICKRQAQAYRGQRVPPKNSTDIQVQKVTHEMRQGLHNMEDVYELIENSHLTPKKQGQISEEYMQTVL
Method in brief: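 Cell line HEK293 with TSHR; density 800/well. Exposure 30 min RT. Readout HTRF cAMP (cAMP-d2/anti-cAMP-cryptate), 1 h RT before reading.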

[2] = qHTS assay to identify small molecule agonists of the hypoxia (HIF-1) signaling pathway - cell viability counter screen (AID 1224844; calls by dose curve; further: nearly all actives have a fitted effect of over 50% in size; further: potency means the concentration at half of the fitted maximal effect)
Method in brief: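 ME-180 HRE-bla cells, 2,000/well, 0.5% dialyzed FBS; 5 hr settle, 17 hr compound at 37C/5% CO2; CCF4-AM reporter read first, then CellTiter-Glo luminescence after 30 min RT.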

[3] = qHTS assay to identify small molecule agonists of the hypoxia (HIF-1) signaling pathway (AID 1224846; active means well fitted activation curve with a large enough effect in the signal ratio in the repeat runs, not every such curve was filed as active; the % refers to the signal ratio)
Method in brief: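 Cell line: CellSensor HRE-bla ME-180; 2,000 cells/well; 0.5% dialyzed FBS; 5 h preincubation; DMSO compound pin transfer; 17 h, 37C, 5% CO2; CCF4-AM added; bla FRET signal scored for activation.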

[4] = qHTS assay to identify small molecule agonists of H2AX - cell viability counter screen (AID 1224847; calls by dose curve; further: top concentration of the series differs between compounds; nearly all actives have a fitted effect of over 30% in size)
Method in brief: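 Cytotoxicity counter screen in wild-type CHO-K1 cells: a 3 hr compound treatment at 37C across 15 concentrations, followed by CellTiter-Glo luminescence to gauge viable cells.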

[5] = qHTS assay to identify small molecule antagonists of the estrogen related receptor (ERR) signaling pathway from Tox21 library (AID 1224848); further: nearly all actives have a fitted effect of over 50% in size; further: potency means the concentration at half of the fitted maximal effect
Method in brief: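 Screening used an ERR reporter line supplied by NTP, exposed for 18 h at 37 C to library compounds delivered in DMSO. Signal was luciferase luminescence developed with ONE-Glo at room temperature for 30 min.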

[6] = qHTS RealTime-Glo MT Cell Viability Assay in HepG2 cells - 24 hour (AID 1224867); further: nearly all actives have a fitted effect of over 50% in size
Method in brief: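 Tox21 10K library screened in qHTS format on HepG2 cells carrying RealTime-Glo reagents. Compounds were added after a 5 h preincubation, and the luminescent signal from continuous culture was measured repeatedly during 40 h treatment.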

[7] = A CellTox Green Cytotoxicity Assay to monitor cytotoxicity in HEK293 cells - 0 hour (AID 1224869); further: nearly all actives have a fitted effect of over 50% in size
Method in brief: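 Nonlytic real-time cytotoxicity: HEK293 + CellTox Green reagent plated, 5 h preincubation, pintool compound addition (23 nL in DMSO), 37 C for 40 h, fluorescence measured at successive time points.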

[8] = qHTS assay to identify small molecule agonists of H2AX (AID 1224845; active means well fitted activation curve with a large enough effect in the signal ratio in the repeat runs, not every such curve was filed as active; the % refers to the signal ratio)
Method in brief: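 Wild-type CHO-K1 cells plated overnight, then exposed 3 hr at 37C to compounds at 15 concentrations (0.76% DMSO). Lysed, then HTRF anti-pH2AX(S139)-cryptate/anti-H2AX-d2 detection after 24 hr at room temperature; emissions 665 and 620 nm.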

[9] = qHTS RealTime-Glo MT Cell Viability Assay in HEK293 cells - 32 hour (AID 1224868); further: nearly all actives have a fitted effect of over 50% in size; further: potency means the concentration at half of the fitted maximal effect; on activity change, negative = cytotoxic: top concentration of the series differs between compounds
Method in brief: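 Luminescence generated by NanoLuc from substrate produced by living HEK293 cells served as the viability signal. Each value reflects the reading at its stated time point during continuous 40 h compound exposure at 37 C.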

[10] = qHTS assay to identify small molecule agonists of the estrogen related receptor (ERR) signaling pathway from Tox21 library (AID 1224849; calls by dose curve; further: nearly all actives have a fitted effect of over 15% in size); conditions: ERR reporter cell line, ONE-Glo luciferase, 18 h; at 92.4 µM (top of the series) unless noted
Method in brief: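 ERR cells, 6 h pre-incubation 37 C/5% CO2; cpd in DMSO pinned; 18 h 37 C; ONE-Glo added, 30 min RT; luminescence read. Agonist mode, qHTS.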
On the % scale 0 is the no-effect control and ±100 the full control effect.

O=Cc1ccc(Cl)c([N+](=O)[O-])c1
inactive: Potency [1] | Potency [2] | outcome [3] | Potency [4] | outcome [6] | Potency [7]
active: Potency [5] 54.5 µM

COc1cc(CNC(=O)CCCC/C=C/C(C)C)ccc1O
active: Potency [9] 7.56 µM
inactive: Potency [1] | Potency [2] | Potency [8] | outcome [6] | Potency [7]

CC(C)(C(=O)O)c1ccc(C(O)CCCN2CCC(C(O)(c3ccccc3)c3ccccc3)CC2)cc1 (stereo unspecified)
inactive: Potency [1] | Potency [2] | Potency [8] | Potency [4] | outcome [6] | Potency [9] | Potency [7]

Cc1ccc(NC(=O)c2ccc(CN3CCN(C)CC3)cc2)cc1Nc1nccc(-c2cccnc2)n1
active: Potency [9] 21.3 µM
inactive: Potency [1] | Potency [2] | Potency [8] | outcome [6] | Potency [7]

O=C(OCCN1CCOCC1)c1cccnc1Nc1cccc(C(F)(F)F)c1
inactive: Potency [1] | Potency [2] | Potency [8] | Potency [4] | outcome [6] | Potency [7]

CCC1=C(C)CN(C(=O)NCCc2ccc(S(=O)(=O)NC(=O)NC3CCC(C)CC3)cc2)C1=O (stereo unspecified)
inactive: Potency [1] | Potency [2] | Potency [8] | Potency [5] | outcome [6] | Potency [9] | Potency [7]

CCOc1ccc2c(c1)C(C)CC(C)(C)N2 (stereo unspecified)
inactive: Potency [1] | Potency [2] | outcome [3] | Potency [4] | outcome [6] | Potency [9] | Potency [7]

C=CC(C)CCC=C(C)C (stereo unspecified)
inactive: Potency [1] | Potency [2] | Potency [8] | Potency [4] | outcome [6] | Potency [9] | Potency [7]

CC(=O)S[C@H](C(=O)N[C@H]1Cc2ccccc2[C@H]2CCC[C@@H](C(=O)O)N2C1=O)C(C)C
inactive: Potency [1] | Potency [2] | outcome [3] | Potency [4] | Potency [5] | outcome [6] | Potency [9] | Potency [7]

CC(C)CC(C)(C)C
inactive: Potency [1] | Potency [8] | Potency [4] | outcome [6]

CC1(COc2ccc(CC3SC(=O)NC3=O)cc2)CCCCC1 (stereo unspecified)
inactive: Potency [1] | Potency [8] | outcome [3] | Potency [4] | Potency [5] | activity change, positive = activation [10] 7.77% [at 42.5 µM] | outcome [6] | Potency [9] | Potency [7]

CC(C)C[C@H](NC(=O)[C@H](Cc1ccccc1)NC(=O)c1cnccn1)B(O)O
active: Potency [2] 0.0213 µM | Potency [5] 0.0237 µM | Potency [9] 0.0379 µM
inactive: Potency [1] | Potency [7]

Cc1c(Cl)cccc1[N+](=O)[O-]
inactive: Potency [2] | Potency [8] | outcome [3] | Potency [4] | outcome [6] | Potency [9] | Potency [7]

O=C(O)c1cc(C(=O)O)cc([N+](=O)[O-])c1
inactive: Potency [2] | Potency [8] | outcome [3] | Potency [4] | outcome [6] | Potency [9] | Potency [7]

CCCCCCCCS
inactive: Potency [2] | Potency [8] | outcome [3] | Potency [4] | outcome [6] | Potency [9] | Potency [7]

Cc1ccc(Cl)c(OCC(O)CNC(C)(C)C)c1 (stereo unspecified)
inactive: Potency [2] | Potency [8] | outcome [3] | Potency [4] | outcome [6] | Potency [9] | Potency [7]

CCC(CC)C(=O)O
inactive: Potency [2] | Potency [8] | outcome [3] | Potency [4] | outcome [6] | Potency [9] | Potency [7]

O=C(O)c1c2ccccc2cc2ccccc12
active: Potency [9] 43.5 µM
inactive: Potency [1] | Potency [2] | Potency [4] | outcome [6] | Potency [7]

CCCOC(C)=O
inactive: Potency [1] | Potency [8] | outcome [3] | Potency [4] | outcome [6] | Potency [9] | Potency [7]

O=c1[nH][nH]c2ccccc12
inactive: Potency [1] | Potency [2] | outcome [3] | Potency [4] | outcome [6] | Potency [7]

CCCCCCCCC(=O)OCC(C)OC(=O)CCCCCCCC (stereo unspecified)
inactive: Potency [2] | Potency [8] | outcome [3] | Potency [4] | outcome [6] | Potency [9] | Potency [7]

CC(=O)Oc1cccc2c1C(=O)c1c(OC(C)=O)cc(C(=O)O)cc1C2=O
active: Potency [5] 23.7 µM
inactive: Potency [1] | Potency [2] | Potency [4] | activity change, positive = activation [10] -46.2% [at 42.5 µM] | outcome [6] | Potency [9] | Potency [7]

O=C(O)c1ccc2cc(O)ccc2c1
inactive: Potency [2] | Potency [8] | outcome [3] | Potency [4] | outcome [6] | Potency [9] | Potency [7]

CCCCOC(=O)C(C)Oc1ccc(Oc2ccc(C(F)(F)F)cn2)cc1 (stereo unspecified)
inactive: Potency [2] | Potency [8] | outcome [3] | Potency [4] | outcome [6] | Potency [9] | Potency [7]

c1ccc(-c2ccc(-c3ccccc3)cc2)cc1
inactive: activity change, negative = cytotoxicity [2] 1.63% [at 15.8 µM] | activation (H2AX phosphorylation) [8] -0.824% [at 31.6 µM] | activation [3] -1.07% [at 15.8 µM] | activity change, negative = cytotoxicity [4] -0.782% [at 31.6 µM] | activity change, negative = cytotoxicity [6] 1.53% [at 15.8 µM] | activity change, negative = cytotoxic [9] 0.807% [at 15.8 µM] | cytotoxicity [7] -5.7% [at 15.8 µM]

COC(=O)C(C)(C)C
inactive: Potency [1] | Potency [8] | outcome [3] | Potency [4] | Potency [5] | outcome [6] | Potency [7]

S=c1[nH][nH]c(=S)s1
inactive: Potency [1] | Potency [2] | Potency [4] | outcome [6] | Potency [7]
